From PubChem BioAssay (NCI) come the findings set out here.

Some test systems named below: NCI-H23 lung; NCI-H226 lung; NCI-H322M lung; HOP-62 NSCLC; HOP-92 NSCLC; NCI-H522 lung; A549/ATCC NSCLC; 786-0 renal; COLO 205 colon; NCI-H460 lung.
Assay in all cases: NCI-60 one-dose screen, 48 h (100 = growth as untreated, 0 = no growth, -100 = all killed)
Holding throughout (conditions): 10 µM unless noted

About 83,000 compounds went through this panel and 20% of them were active in at least one assay; those are over-represented in the sample as a whole.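 96-well plates, one dose, 48 hours. Percent growth reported; active if below 10.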 A number with no mark means an inactive call. Activity calls are given as the source filed them.

Consider `COc1ccc(N=Nc2c(N)nn3c(-c4ccc([N+](=O)[O-])cc4)ccnc23)cc1`, for which the growth is 105% in the test on NCI-H23 lung; 95.2% in the test on NCI-H226 lung; 107% with NCI-H322M lung; 95.3% in the test on HOP-62 NSCLC; 94.5% with HOP-92 NSCLC; 91.6% with NCI-H522 lung. In addition, the growth in the test with A549/ATCC NSCLC is 104%; with 786-0 renal, 93%; with COLO 205 colon, 119%.
In the case of `COc1ccc(N=Nc2c(N)nn3c(N)c(C#N)c(-c4ccccc4)nc23)cc1`, the growth in the test with NCI-H23 lung is 32.3%; in the test on NCI-H226 lung, 0.868% (active); in the test with NCI-H322M lung, 45.7%; in the test on HOP-62 NSCLC, -1.62% (active); in the test on HOP-92 NSCLC it was -9.66% (active); in the test on NCI-H522 lung, -4.5% (active). Besides, the values for the growth with A549/ATCC NSCLC, in the test on 786-0 renal and in the test on COLO 205 colon were 53.1%, 13.8% and 80.8%, respectively.
In the case of `Cc1ccc(C(C)C)cc1Oc1cccc(-c2c(-c3ccc(C(F)(F)F)cc3)ncn2C2CCNCC2)n1`, the growth in the test with NCI-H23 lung was -89% (active); in the test on NCI-H226 lung, -78.4% (active); with NCI-H322M lung it was -98.4% (active); with HOP-62 NSCLC it was -82.7% (active); in the test with NCI-H460 lung, -84.3% (active); in the test on HOP-92 NSCLC, -85.8% (active). In addition, the growth in the test on NCI-H522 lung is -91.2% (active); in the test on A549/ATCC NSCLC, -86.8% (active); in the test with 786-0 renal, -90.8% (active); in the test on COLO 205 colon, -87.5% (active).
As for `CC1=C(C)C(=O)C(N2CCSCC2)=CC1=O`, the growth with NCI-H23 lung was 93.9%; in the test on NCI-H226 lung it was 88.7%; in the test on NCI-H322M lung, 96.9%; with HOP-62 NSCLC, 99.1%; in the test with HOP-92 NSCLC, 89.5%; in the test on NCI-H522 lung it was 94.3%. Besides, the growth in the test with A549/ATCC NSCLC is 99.3%; in the test on 786-0 renal it was 99.4%; with COLO 205 colon, 121%.
As for `COc1ccccc1NC(=O)N/N=C/c1c[nH]c2ccccc12`, the growth with NCI-H23 lung was 0.507% (active); with NCI-H226 lung it was 19%; with NCI-H322M lung, 49.4%; in the test with HOP-62 NSCLC it was 47.6%; with HOP-92 NSCLC, 47.7%; with NCI-H522 lung it was -37.1% (active). Moreover, the figures for the growth in the test with A549/ATCC NSCLC, in the test on 786-0 renal and in the test with COLO 205 colon were 30.5%, 14.9% and 4.3% (active), respectively.
Turning to `Nc1cc(-c2c[nH]c3ccc(Cl)cc23)nc2cc(-c3c[nH]c4ccccc34)nn12`, the growth was -56% (active) with NCI-H23 lung; 35.5% in the test on NCI-H226 lung; 5.87% (active) in the test on NCI-H322M lung; -48% (active) in the test with HOP-62 NSCLC; -22.8% (active) in the test with HOP-92 NSCLC; -75% (active) in the test on NCI-H522 lung. Besides, the growth with A549/ATCC NSCLC was -8.14% (active); in the test on 786-0 renal it was -52.1% (active); in the test on COLO 205 colon, -86% (active).
Consider `COc1ccc(N=Nc2c(N)nn3c(N)c(C#N)c(-c4ccc(C)cc4)nc23)cc1`, for which the growth is 62.9% with NCI-H23 lung; 54.7% in the test on NCI-H226 lung; 78.7% in the test with NCI-H322M lung; 63.6% in the test on HOP-62 NSCLC; 26.6% with NCI-H460 lung; 19.4% in the test on HOP-92 NSCLC. In addition, the growth with NCI-H522 lung is 48.9%; in the test on A549/ATCC NSCLC it was 43.3%; in the test with 786-0 renal it was 80.9%; in the test with COLO 205 colon it was 85.6%.
On to `CS(=O)(=O)Nc1cncc(-c2ccc3ncnc(NCc4ccccc4)c3c2)c1`, for which the growth with NCI-H23 lung was 21.8%; with NCI-H226 lung it was 38.5%; in the test on NCI-H322M lung it was 47.2%; in the test with HOP-62 NSCLC it was 46.5%; in the test with HOP-92 NSCLC, -12.3% (active); in the test with NCI-H522 lung it was 39.4%. Besides, the values for the growth in the test on A549/ATCC NSCLC, in the test on 786-0 renal and with COLO 205 colon were 90.1%, 55% and 41.9%, respectively.
In the case of `N#Cc1ccc(C(=O)CSc2nc3c(c(Nc4ccc(S(N)(=O)=O)cc4)n2)CCC3)cc1`, the growth with NCI-H23 lung is -0.896% (active); in the test on NCI-H226 lung, 54.1%; in the test on NCI-H322M lung it was 75.3%; in the test on HOP-62 NSCLC, 1.39% (active); with HOP-92 NSCLC, 14.1%; in the test with NCI-H522 lung, 44.6%. The growth in the test on A549/ATCC NSCLC is 50%; in the test on 786-0 renal, -22.3% (active); in the test with COLO 205 colon, 87.2%.
With `c1ccc(CSc2nnc(-c3ccc4nc(-c5ccccc5)[nH]c4c3)o2)cc1`, the growth is 68% with NCI-H23 lung; -40.1% (active) in the test with NCI-H226 lung; 35.9% with NCI-H322M lung; -3.53% (active) in the test with HOP-62 NSCLC; 32.2% in the test with HOP-92 NSCLC; 33.7% with NCI-H522 lung. The growth is -12.4% (active) in the test with A549/ATCC NSCLC, -17.3% (active) in the test on 786-0 renal and 78.3% with COLO 205 colon.
As to `COc1ccc2[nH]c(O)c(N=Nc3nc(-c4ccccc4)cs3)c2c1`, the growth was 23.9% in the test with NCI-H23 lung; 11.2% with NCI-H226 lung; 26.5% with NCI-H322M lung; 21.3% in the test on HOP-62 NSCLC; -8.09% (active) in the test on HOP-92 NSCLC; 8.94% (active) in the test with NCI-H522 lung. The growth in the test on A549/ATCC NSCLC was 2.49% (active); in the test with 786-0 renal, -44.8% (active); in the test with COLO 205 colon, 30%.
In the case of `COc1cc(C2CC(c3ccc(Cl)cc3)=Nc3c(N)nc(N)nc3N2)ccc1Oc1nc(Nc2ccc(F)cc2)nc(N(C)C)n1` (centres undefined), the growth was 76.6% in the test with NCI-H23 lung; 60.9% in the test on NCI-H226 lung; 93.8% with NCI-H322M lung; 74.1% with HOP-62 NSCLC; 12.6% in the test with HOP-92 NSCLC; 38.9% in the test with NCI-H522 lung. For the same compound, the growth with A549/ATCC NSCLC was 47.2%; with 786-0 renal, 38.2%; with COLO 205 colon, 55.4%.
Consider `O=C(Cc1c(-c2ccccc2[N+](=O)[O-])n(-c2ncnc3c2c(-c2ccccc2)c(-c2ccccc2)n3Cc2ccccc2)[nH]c1=O)c1ccc(Cl)c(Cl)c1`, for which the growth is 9.58% (active) with NCI-H23 lung; 24.7% with NCI-H226 lung; 42.7% in the test on NCI-H322M lung; 49.3% in the test on HOP-62 NSCLC; 15.9% in the test on NCI-H460 lung; -3.98% (active) in the test with HOP-92 NSCLC. Further, the growth in the test with NCI-H522 lung is -10.1% (active); with A549/ATCC NSCLC, 25.6%; with 786-0 renal, 36.2%; in the test on COLO 205 colon, 43.1%.
For the compound `O=C(N/N=C/c1ccoc1)c1[nH]c2ccc(Br)cc2c1-c1ccccc1`, the growth in the test with NCI-H23 lung is -96.6% (active); in the test with NCI-H226 lung, -66.2% (active); in the test on NCI-H322M lung, -86.4% (active); with HOP-62 NSCLC, -70.6% (active); in the test on HOP-92 NSCLC it was -62.4% (active); with NCI-H522 lung it was -82.2% (active). Further, the growth in the test with A549/ATCC NSCLC was -60.4% (active); in the test on 786-0 renal it was -76.5% (active); in the test on COLO 205 colon it was -68.9% (active).
